Bioassay records from PubChem BioAssay.
Dicer processing = inhibitors of Dicer pre-microRNA processing, primary screen, biochemical, cat-ELCCA, chemiluminescence | z-score at 25 µM | cat-ELCCA pre-miR-21 Dicer processing; stronger effect = higher value | actives 6% (n = 47,000) | Endoribonuclease Dicer (Homo sapiens), Q9UPY3; in the data active means z-score above about 3, passing the limit was not always enough;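 further: higher signal means more uncleaved substrate so more Dicer inhibition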
A number is an active result. Shown is part of a subset that was picked to be rich in hits.

`O=C1OC(/C=C/c2ccccc2)=NC/1=C/c1ccc(Cl)cc1` gave Dicer processing inactive.
For O=C1c2cccc3cccc(c23)C(=O)N1CCNCCN1C(=O)c2cccc3cccc(c23)C1=O the results were Dicer processing inactive.
Screening Cc1ccc2c(c1)nnn2CNc1ccc(OC(F)(F)F)cc1 returned Dicer processing inactive.
Screening NC(=O)c1c(C(F)(F)F)cccc1C(F)(F)F returned Dicer processing inactive.
Screening COC(=O)c1cc(OC)c(OC)cc1NC(=O)CCC(=O)O returned Dicer processing inactive.
O=C1/C(=C/c2ccc(Cl)cc2)N=C(c2ccccc2)N1CCc1ccc(Cl)cc1 was read as Dicer processing 4.2.
Cc1onc(-c2c(Cl)cccc2Cl)c1NC(=O)c1c(-c2c(Cl)cccc2Cl)noc1C was read as Dicer processing inactive.
`O=C(O)Cc1ccc2c(c1)OCCO2` gave Dicer processing inactive.
For N/C(=N\C(=S)Nc1ccc(Cl)c(Cl)c1)c1ccccc1 the results were Dicer processing 5.4.
Screening Fc1ccc(/C=N/Nc2nnc3c(n2)[nH]c2ccccc23)cc1 returned Dicer processing inactive.
Screening CSc1nnc(-c2sc3nc(C)cc(C)c3c2N)n1Cc1ccccc1 returned Dicer processing inactive.
`COc1ccc(OC2C(=O)N(Cc3ccc(F)cc3)C2c2ccc3c(c2)OCO3)cc1` (stereo not given) gave Dicer processing 3.6.
Screening CC1=CC(C)(C)Nc2ccc(OC(=O)c3ccc(F)cc3)cc21 returned Dicer processing inactive.
`Cc1cc(=O)[nH]c(SCc2cccc(Oc3ccccc3)c2)n1` gave Dicer processing inactive.
c1ccc(-c2nn3c(-c4ccccc4)nnc3s2)cc1 was read as Dicer processing inactive.
Screening N#CC1CCC(CNC(=O)c2sc3ccccc3c2Cl)CC1 (stereo not given) returned Dicer processing inactive.
Cc1ccc2nc(NC3=NCN(CC4CCCO4)CN3)nc(C)c2c1 (stereo not given) was read as Dicer processing inactive.
For COC(=O)C1=C(C)NC(=O)C1CC(=O)O (stereo not given) the results were Dicer processing inactive.
Screening CN(C)/C=N/C(=S)Nc1cccc(F)c1 returned Dicer processing inactive.
For CC1(C)Cc2cccc(C(=O)Nc3cccc4c3CCCC4)c2O1 the results were Dicer processing inactive.
COc1cccc(C(Nc2ccccn2)c2ccc3ccc(C)nc3c2O)c1OC (stereo not given) was read as Dicer processing inactive.
For CCCCOC(=O)C1=C(C)NC2=C(C(=O)CC(C)(C)C2)C1c1ccc(OC)c(OC)c1 (stereo not given) the results were Dicer processing inactive.
NN1CC(=O)N(c2ccccc2F)CC1=O was read as Dicer processing inactive.
For O=C(Nc1cc(C(F)(F)F)cc(C(F)(F)F)c1)C(Sc1ccccn1)c1ccccc1 (stereo not given) the results were Dicer processing inactive.
Screening Cc1cc(C)c2oc(-c3cc(N)ccc3Cl)nc2c1 returned Dicer processing inactive.
COC(=O)C1=C(C)NC2=C(C(=O)CC(c3ccc(Cl)cc3)C2)C1c1ccccc1Cl (stereo not given) was read as Dicer processing 3.4.
COc1ccc(C2C=C(c3ccc(F)cc3)Nc3nc(CCCO)nn32)cc1 (stereo not given) was read as Dicer processing inactive.
Screening Cn1c(=O)n(CC(=O)O)c(=O)c2c1nc1n2CCCN1c1ccc(Cl)cc1 returned Dicer processing 3.02.
Cc1ccc(Cl)c2c1NC(=O)C2(O)CC(=O)c1ccc(C(C)C)cc1 (stereo not given) was read as Dicer processing inactive.
CCOC(=O)c1cnc(S/C=C/C(=O)c2ccccc2)nc1N was read as Dicer processing inactive.
OC(CNCCNc1ccc(C(F)(F)F)cn1)Cn1ccc2ccccc21 (stereo not given) was read as Dicer processing inactive.
For Cc1onc(-c2c(Cl)cccc2Cl)c1C(=O)Nc1cccc(F)c1C(=O)Nc1ccc(F)cc1 the results were Dicer processing inactive.
Screening O=C(Cc1ccccc1)N(c1ccc2oc(=O)sc2c1)S(=O)(=O)c1ccccc1 returned Dicer processing 5.4.
`COc1ccc(C2C(C(=O)OC(C)C)=C(C)NC3=C2C(=O)CCC3)c(OC)c1` (stereo not given) gave Dicer processing inactive.
C=CCOc1ccc(C2c3c(oc4ccccc4c3=O)C(=O)N2c2ccccn2)cc1 (stereo not given) was read as Dicer processing 4.1.
`Cc1ccc(-c2cnc(-c3ccccc3)sc2=O)cc1` gave Dicer processing inactive.
`OCCNCC(O)Cn1c2ccccc2c2ccccc21` (stereo not given) gave Dicer processing 4.5.
`Cc1cccnc1NC(=S)Nc1cccc(C(F)(F)F)c1` gave Dicer processing inactive.
Screening CCOc1ccc(NC2OC(=O)c3c2ccc(OC)c3OC)cc1 (stereo not given) returned Dicer processing inactive.
CSc1nnc2c(n1)OC(c1ccc(C)cc1)Nc1ccccc1-2 (stereo not given) was read as Dicer processing inactive.
`COC(=O)/C(C#N)=C/c1cccn1CCCn1ccnc1` gave Dicer processing inactive.
`Cc1oc(-c2ccccc2)cc1C(=O)/C(C#N)=C\c1ccc(OC(F)(F)F)cc1` gave Dicer processing inactive.
For COc1ccc(-c2nnc3c4ccccc4c(C)nn23)cc1S(=O)(=O)N(C)C1CCCCC1 the results were Dicer processing inactive.
Cc1sc2nc(-c3ccccc3)oc(=O)c2c1C was read as Dicer processing inactive.
For CSc1nc(C)nc(N/C=C2\C(=O)c3ccccc3N(C)S2(=O)=O)n1 the results were Dicer processing inactive.
Screening CCCC1=C(C(=O)OCC)C(c2ccccc2)n2c(nc3ccccc32)N1 (stereo not given) returned Dicer processing inactive.
`CCCCOc1cccc(C2c3c(oc4ccccc4c3=O)C(=O)N2c2ccccn2)c1` (stereo not given) gave Dicer processing 3.24.
`FC(F)(F)c1ccnc(Sc2ccccc2NC(=S)Nc2ccc(Cl)cc2)n1` gave Dicer processing inactive.
Screening COc1ccc(Oc2ccc(C(F)(F)F)cc2NC(=O)c2nn(-c3ccccc3)nc2C)cc1 returned Dicer processing inactive.
O=C1C(=O)N(Cc2ccccc2)c2ccccc21 was read as Dicer processing inactive.
`O=C(Nc1nc2c(s1)CCc1ccccc1-2)c1ccc(F)c(Cl)c1` gave Dicer processing 3.72.
For CC1/C(=N\O)CC(c2ccc([N+](=O)[O-])cc2)NC1c1ccc([N+](=O)[O-])cc1 (stereo not given) the results were Dicer processing inactive.
Cc1cc(C(=O)C(F)(F)F)c(C)n1-c1cc(C(F)(F)F)cc(C(F)(F)F)c1 was read as Dicer processing inactive.
CC(C)(C)c1cc2nc(C(F)(F)F)cc(NNC(=O)Nc3ccccc3)n2n1 was read as Dicer processing inactive.
Screening CCC(C)C(=O)Nc1ncc2c(n1)CC(c1ccc(C(C)C)cc1)CC2=O (stereo not given) returned Dicer processing inactive.
Screening O=C(CCSc1nnc(NC2=NS(=O)(=O)c3ccccc32)s1)Nc1ccccc1 returned Dicer processing 3.2.
Cc1ccc(C)c(NS(=O)(=O)c2ccc3c4c(cccc24)C(=O)S3)c1 was read as Dicer processing 3.7.
Screening CSc1ccccc1NC(=O)Cn1nc([N+](=O)[O-])c(Br)c1C returned Dicer processing inactive.
CCN1CCN(C(=O)c2c(C)oc3c2cc(OC(C)=O)c2ccccc23)CC1 was read as Dicer processing inactive.
For c1cc2c3c(cccc3c1)-c1nc3ccccc3nc1-2 the results were Dicer processing inactive.
`Cc1cc(C)cc(CC2CC(=O)N(CC(=O)O)C2=O)c1` (stereo not given) gave Dicer processing inactive.
